# High-throughput results from PubChem BioAssay.
# Shown are actives, neighbours in structure and some others; about 11% of the full set was active somewhere.
# USP30 block – human USP30 deubiquitinase inhibition. Q70CQ3. purified USP30, Ub-rhodamine cleavage fluorescence. inhibition, % at 25 µM. hit rate 5.3% among 47,000. AID 1645860
# OTUD3 inh – blocks human OTUD3 ubiquitin-rhodamine cleavage. Q5T2D3. purified OTUD3, Ub-rhodamine fluorescence, 2 h. inhibition, % at 25 µM. hit rate 0.7% among 47,000
# Target sequence (Q5T2D3 whole entry, looked up): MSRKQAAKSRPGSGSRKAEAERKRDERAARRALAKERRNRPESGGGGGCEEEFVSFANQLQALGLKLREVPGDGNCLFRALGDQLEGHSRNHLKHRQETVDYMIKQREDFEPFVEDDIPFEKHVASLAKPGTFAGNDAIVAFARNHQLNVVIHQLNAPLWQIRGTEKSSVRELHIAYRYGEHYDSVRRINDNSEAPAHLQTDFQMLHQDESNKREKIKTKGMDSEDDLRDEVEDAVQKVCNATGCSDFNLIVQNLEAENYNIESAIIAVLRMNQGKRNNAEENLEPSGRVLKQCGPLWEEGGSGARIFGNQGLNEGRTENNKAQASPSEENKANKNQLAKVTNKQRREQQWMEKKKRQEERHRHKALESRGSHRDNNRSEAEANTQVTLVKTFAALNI
# USP28 inh – blocks human USP28 ubiquitin-rhodamine cleavage | AID 1645857 | inhibition, % at 25 µM | purified USP28, Ub-rhodamine cleavage fluorescence, 30 min | Q96RU2 | hit rate 3% among 47,000
# USP17 block – blocks human USP17 ubiquitin-rhodamine cleavage; A8MUK1; purified USP17, Ub-rhodamine cleavage fluorescence, 3 h; inhibition, % at 50 µM; hit rate 6.5% among 47,000; AID 1645855
# A number is an active result; - = inactive; . = no result shown. Rule as the data show it: active = inhibition above about 30%; inactive = the rest.
SMILES,USP30 block,OTUD3 inh,USP28 inh,USP17 block
COc1cccc(CC2(NC(=O)c3ccccc3)N=C3C(C)=CC=CN3C2=O)c1OC (stereo not drawn),-,-,-,-
Cc1ccc(OCCCn2c(CCNC(=O)C3CCCCC3)nc3ccccc32)cc1,-,-,-,-
CC(=O)N1CCSc2ccc(S(=O)(=O)Nc3ccccc3Cl)cc21,-,-,-,-
Cn1nc(Cl)c(Cl)c1Oc1ccc(S(=O)(=O)Nc2ccc(Oc3ccc(C(F)(F)F)cn3)c(Cl)c2)cc1,-,-,-,-
Cc1ccc(NC(=O)CCc2c(C)nn(-c3cc(N4CCCC4)ncn3)c2C)cc1,-,-,-,-
Cc1ccc2c(c1)N(C)C(=O)c1cc(NC(=O)c3ccc(F)cc3)ccc1O2,88.9,-,-,-
CCS(=O)(=O)N1CCc2cc(C(=O)Nc3ccc4c(c3)OCCO4)ccc21,-,-,93,-
N#Cc1ccccc1Cn1c(=O)n(CCCCC(=O)NCc2ccco2)c(=O)c2ccccc21,-,-,-,51.2
COc1nccnc1N1CCC(NC(=O)c2ccncc2)C1 (stereo not drawn),-,-,-,-
CN1C(=O)COc2ccccc2C/C=C/C[C@@H]2[C@H]1CCCN2C(=O)CC1CCOCC1,-,-,-,-
CC(C)=CCc1c(O)cc2c(c1C)OC(=O)c1c(C)c(Cl)c(O)c(CO)c1O2,38.7,-,48.5,37.3
Cc1c(Cl)cccc1NC(=O)Cn1ccc2ccccc2c1=O,-,-,-,71
CC(OC(=O)c1c2c(nc3ccccc13)CCCC2)C(=O)Nc1ccc(N(C)C)cc1 (stereo not drawn),-,-,-,40
NS(=O)(=O)c1ccc(CNS(=O)(=O)c2ccc(-c3ccccn3)s2)cc1,60,-,-,.
CCn1c(=O)n(CC(=O)c2ccccc2F)c2c(C(N)=O)nc(-c3ccco3)nc21,-,-,-,-
CCC(CO)Nc1ncnc2c1oc1nc(CC(C)C)c3c(c12)CCC3 (stereo not drawn),-,-,-,-
COc1cccc(CC(=O)N[C@@H](C)c2nc3cc(-c4ccccc4F)ncn3n2)c1,-,-,-,-
Cc1ccc2c(C(=O)N3CCCCC3)cc(NC(=O)C3CCC3)cc2n1,-,-,-,-
O=C(CNC(=O)c1ccc2c(c1)OCO2)Nc1nc2ccccc2[nH]1,-,-,-,-
Cc1sc(-c2ccccn2)nc1OC(=O)c1ccc(S(C)(=O)=O)cc1Cl,-,-,-,-
Cc1ccc(CNC(=O)CCCn2c(=O)c3ccccc3n(Cc3cccc(F)c3)c2=O)cc1,-,-,-,39.1
O=C(Nc1ccccc1F)C(=O)c1cn(CC(=O)N2CCCCC2)c2ccccc12,-,-,-,-
COc1ccccc1NC(=O)NCc1nnnn1-c1ccccc1,31.7,-,-,-
CN1C(=O)COc2ccccc2CCCC[C@@H]2[C@H]1CCCN2C(=O)c1n[nH]c2c1CCC2,31,-,-,-
O=C(Nc1cccc2ccccc12)C1CCN(c2ccc(-c3ccc(F)cc3)nn2)CC1,.,-,.,44
SMILES,USP30 block,OTUD3 inh,USP28 inh,USP17 block
O=c1sc2ccccc2c(=O)n1Cc1cccc(C(F)(F)F)c1,-,-,83,-
CCc1ccc(NC(=O)Cn2c(=O)n(C)c(=O)c3nscc32)cc1,-,-,-,39
CC(=O)c1cccc(NC(=O)c2cc(-c3cccnc3)n[nH]2)c1,86,-,91,78
CN(C)c1ccc(CNc2nn3c(-c4cccnc4)cnc3s2)cc1,91,40,67,63
Cc1cccc(-n2nc(C)c3c2NC(=O)CC3C(=O)c2ccc3c(c2)OCO3)c1 (stereo not drawn),-,-,-,-
c1cncc(CN2CCC[C@H]2c2nc(-c3ccc(N4CCOCC4)nc3)no2)c1,-,-,-,-
Cc1sc2nc(C3CC3)n(C3CCN(C(=O)CC(C)C)CC3)c(=O)c2c1C,40,-,-,-
COc1ccc(C(C)=O)cc1COC(=O)c1ccc2c(c1)S(=O)(=O)N=C1CCCCCN12,38,-,-,45
COc1cc2cc3c(c(O)c2c(O)c1-c1c(OC)cc2cc4c(c(O)c2c1O)C(=O)OC1CC(C)OC41)C(=O)OC1CC(C)OC31 (stereo not drawn),-,-,-,60.5
Cn1c(C(=O)NCc2ccc(F)cc2)cc2sc(Cl)cc21,34,-,-,-
Cc1nn(-c2ccccc2)c2c1nc(CCC(=O)Nc1ccc(C(C)C)cc1)c(=O)n2C,-,-,-,-
c1ccc(COc2ccc3[nH]c4c(c3c2)CCCCCC4)cc1,-,-,-,42
CCOc1ccccc1NC(=O)Cn1ccn2nc(-c3ccc(OC)cc3)cc2c1=O,43,-,-,50
Cc1ccc(NC(=O)C2CCCN(c3cnccn3)C2)cc1 (stereo not drawn),-,-,-,-
Cc1ccc(C2N3CC4(C)CN2CC(c2ccccc2)(C3)C4=O)cc1 (stereo not drawn),34,-,-,-
COc1ccccc1-c1nc(-c2cn(Cc3ccc(C)cc3)nn2)no1,30,-,-,-
O=C(Nc1ccc(-c2cn3ccccc3n2)cc1)C1C=C2C=C(Br)C=CC2OC1=O (stereo not drawn),49,43,52,-
NC(=O)c1nc(-c2cccc(F)c2)nc2c1[nH]c(=O)n2C1CCCCC1,-,-,-,51
Cc1ccc(NC(=O)CN2C(=O)COc3cc(S(=O)(=O)N4CCCC4)ccc32)c(Cl)c1,-,-,-,-
O=C(CN1C(=O)NC2(CCCCC2)C1=O)Nc1ccc([N+](=O)[O-])cc1,-,-,-,65
Cc1nc(SCC(=O)Nc2cccc3ccccc23)c2oc3ccccc3c2n1,41.9,-,-,30.6
Cc1ccc(Cn2nc(C)cc2C(=O)Nc2cccc(C(F)(F)F)c2)cc1,-,-,-,-
CCCCCn1c(CN2CCN(C(=O)c3ccco3)CC2)nc2c1c(=O)n(C)c(=O)n2C,-,-,-,-
CC(=O)OC(C)[C@]12C=C(C)[C@H]3[C@H](C)[C@@H](O[C@H]4CC[C@@H](O)[C@@H](C)O4)C4=CC(=O)C=C(N1C(=O)C(C)=C2O)[C@]43O (stereo partly drawn),-,-,-,-
COc1ccc(-c2nc(C(N)=O)c3[nH]c(=O)n(-c4ccc(OC)c(OC)c4)c3n2)cc1,-,-,-,-
SMILES,USP30 block,OTUD3 inh,USP28 inh,USP17 block
N#Cc1ccccc1Cn1c(=O)n(CCCCC(=O)NCCc2ccccc2)c(=O)c2ccccc21,-,35.9,-,78.1
CCCCNC(=O)C1Sc2nnc(-c3ccccc3)n2NC1c1ccccc1 (stereo not drawn),50,-,-,-
Cc1sc(NC(=O)C2(c3ccc(Cl)cc3)CCC2)nc1-c1ccc2c(c1)CCN2C(=O)C1CCCCC1,31,-,-,-
CC(C)Cc1nc2sc3c(SCC(=O)NC(c4ccccc4)c4ccccc4)ncnc3c2c2c1CCC2,-,-,-,-
CCOc1ccc2[nH]c(=O)c(-c3nc4ccc(C)cn4c3NCc3ccccc3)cc2c1,-,-,31.6,48.5
CCOc1ccccc1-c1cc(C(=O)N2CCC[C@]3(C)NC(=O)CCC[C@H]23)[nH]n1,-,-,-,-
COc1ccc(-c2cc(NC(C)=O)c3ncc(-c4ccc(S(C)(=O)=O)cc4)n3c2)cn1,-,-,-,-
Cc1c(OCC(=O)c2ccc3c(c2)OCO3)ccc2c3c(c(=O)oc12)CCCC3,-,-,-,-
COc1c(C)c(OC(=O)c2c(C)c(C)c(OC(=O)c3c(C)c(C)c(O)c(C)c3O)c(C)c2OC)c(C)c(C)c1C(=O)O,53.7,-,70.3,51.4
O=C(COc1ccc(F)cc1)NCc1csc(-c2ccccc2)n1,-,-,-,-
CCc1ccc(NC(=O)Cn2c(=O)n(Cc3ccccc3)c(=O)c3nn(CC)cc32)cc1,78,-,-,73
CCN(CC)c1ncnc2c1sc1nc(-c3ccccc3)c3c(c12)CCC3,-,-,-,-
